Results on one sequence are retold here after article PMC7862700, “An all-to-all approach to the identification of sequence-specific readers for epigenetic DNA modifications on cytosine”.

Holding throughout (assay): DAPPL (digital affinity profiling via proximity ligation, sequencing); 10 mM Tris-HCl pH 7.5, 50 mM NaCl, 1 mM DTT, 4% glycerol, room temperature, 30 min; GST-TFs on glutathione beads, 16-mer random dsDNA library, 0.1% formaldehyde crosslink after washing; high values mean tight binding
In one assay the target is T1, FEV (Homo sapiens, UniProt Q99581 1-238).
T1 sequence: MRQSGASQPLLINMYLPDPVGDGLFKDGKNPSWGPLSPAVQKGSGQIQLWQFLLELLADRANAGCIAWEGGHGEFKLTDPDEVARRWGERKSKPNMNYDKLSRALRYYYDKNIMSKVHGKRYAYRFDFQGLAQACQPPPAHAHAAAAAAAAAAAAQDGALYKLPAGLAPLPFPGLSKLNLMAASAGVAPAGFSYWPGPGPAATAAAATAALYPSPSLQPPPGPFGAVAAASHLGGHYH
To be noted: protein: recombinant; tags: N-terminal GST; dsDNA, one strand shown. In a few lines:
(§1)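 Binding signal is each hexamer's read frequency for a factor divided by its frequency in the tag-only sample. The factors were GST-fused human transcription factors from yeast, captured on glutathione beads, DNA-barcoded and pooled with that sample. Pools were incubated with 200 nmole of a random double-stranded 16-mer DNA library in Tris/NaCl/DTT/glycerol buffer at room temperature for 30 min, then washed, crosslinked with 0.1% formaldehyde, proximity-ligated with BsaI/T4 ligase (1 h, 37 °C), PCR-amplified and sequenced on an Illumina NextSeq500.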

The target in another assay is ETV5 (Homo sapiens, UniProt P41161 1-510). Conditions: protein: recombinant; tags: N-terminal GST; dsDNA, one strand shown. In a few lines:
as §1

A further assay addresses HSF1 (Homo sapiens, UniProt Q00613 1-529). Conditions: protein: recombinant; tags: N-terminal GST; chain copies: 3; dsDNA, one strand shown. In short, it runs like this:
as §1

For another assay, the target named is T2, SPIC (Homo sapiens, UniProt Q8N5J4 1-248).
T2 sequence: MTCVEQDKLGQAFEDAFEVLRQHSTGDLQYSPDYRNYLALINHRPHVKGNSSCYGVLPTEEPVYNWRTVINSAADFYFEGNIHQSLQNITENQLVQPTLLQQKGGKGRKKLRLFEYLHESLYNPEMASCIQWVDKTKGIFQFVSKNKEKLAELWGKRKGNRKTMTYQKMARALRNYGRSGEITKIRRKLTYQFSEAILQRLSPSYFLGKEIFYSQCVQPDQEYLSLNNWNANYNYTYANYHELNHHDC
Conditions: protein: recombinant; tags: N-terminal GST; dsDNA, one strand shown. In short, it runs like this:
as §1

The target in the next assay is ELF4 (Homo sapiens, UniProt Q99607 1-663). Conditions: protein: recombinant; tags: N-terminal GST; dsDNA, one strand shown. In short, it runs like this: as §1
Sequence of ELF4 (Q99607 whole entry): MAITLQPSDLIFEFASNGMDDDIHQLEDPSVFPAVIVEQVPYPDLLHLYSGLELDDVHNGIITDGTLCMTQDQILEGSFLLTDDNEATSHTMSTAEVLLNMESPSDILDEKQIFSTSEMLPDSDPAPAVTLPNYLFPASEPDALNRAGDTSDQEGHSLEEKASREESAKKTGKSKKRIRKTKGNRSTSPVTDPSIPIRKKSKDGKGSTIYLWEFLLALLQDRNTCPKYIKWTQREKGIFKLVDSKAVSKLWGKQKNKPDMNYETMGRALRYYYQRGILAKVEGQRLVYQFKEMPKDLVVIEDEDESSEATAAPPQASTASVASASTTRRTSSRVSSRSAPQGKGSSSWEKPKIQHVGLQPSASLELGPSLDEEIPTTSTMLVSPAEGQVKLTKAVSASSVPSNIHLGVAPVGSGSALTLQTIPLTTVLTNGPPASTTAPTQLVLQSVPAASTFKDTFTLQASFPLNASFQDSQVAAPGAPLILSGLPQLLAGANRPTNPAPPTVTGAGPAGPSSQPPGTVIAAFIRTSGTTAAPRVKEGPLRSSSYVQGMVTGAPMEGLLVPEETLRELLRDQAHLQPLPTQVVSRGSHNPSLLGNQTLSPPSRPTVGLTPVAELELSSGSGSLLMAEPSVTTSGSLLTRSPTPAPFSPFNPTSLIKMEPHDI
In a further assay the target is T3, ELK4 (Homo sapiens, UniProt P28324-2 1-405).
T3 sequence: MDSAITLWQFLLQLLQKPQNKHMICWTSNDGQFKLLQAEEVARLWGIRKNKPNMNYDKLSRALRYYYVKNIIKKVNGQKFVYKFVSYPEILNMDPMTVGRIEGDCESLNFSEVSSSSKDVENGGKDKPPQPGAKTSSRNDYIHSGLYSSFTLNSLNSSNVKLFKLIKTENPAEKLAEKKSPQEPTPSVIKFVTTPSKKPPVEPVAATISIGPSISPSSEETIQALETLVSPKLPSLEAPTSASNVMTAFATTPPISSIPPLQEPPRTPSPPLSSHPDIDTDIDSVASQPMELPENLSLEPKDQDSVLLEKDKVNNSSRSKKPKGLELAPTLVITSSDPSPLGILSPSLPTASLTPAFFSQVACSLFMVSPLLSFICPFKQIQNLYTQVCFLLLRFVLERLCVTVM
To be noted: protein: recombinant; tags: N-terminal GST; dsDNA, one strand shown. In short, it runs like this:
as §1

The target of another assay is T4, ETV2 (Homo sapiens, UniProt O00321 1-342).
T4 sequence: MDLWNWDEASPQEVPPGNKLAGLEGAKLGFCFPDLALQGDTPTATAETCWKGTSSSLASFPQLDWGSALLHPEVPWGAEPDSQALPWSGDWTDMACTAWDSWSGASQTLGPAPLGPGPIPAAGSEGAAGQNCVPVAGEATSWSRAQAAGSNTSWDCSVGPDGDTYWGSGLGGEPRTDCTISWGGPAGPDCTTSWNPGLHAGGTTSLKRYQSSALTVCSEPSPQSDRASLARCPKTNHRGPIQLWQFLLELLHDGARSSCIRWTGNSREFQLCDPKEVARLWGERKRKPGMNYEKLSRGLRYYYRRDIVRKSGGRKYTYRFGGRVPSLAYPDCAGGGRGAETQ
To be noted: protein: recombinant; tags: N-terminal GST; dsDNA, one strand shown. In a few lines:
as §1

The target in the next assay is T5, ELF3 (Homo sapiens, UniProt P78545 1-371).
T5 sequence: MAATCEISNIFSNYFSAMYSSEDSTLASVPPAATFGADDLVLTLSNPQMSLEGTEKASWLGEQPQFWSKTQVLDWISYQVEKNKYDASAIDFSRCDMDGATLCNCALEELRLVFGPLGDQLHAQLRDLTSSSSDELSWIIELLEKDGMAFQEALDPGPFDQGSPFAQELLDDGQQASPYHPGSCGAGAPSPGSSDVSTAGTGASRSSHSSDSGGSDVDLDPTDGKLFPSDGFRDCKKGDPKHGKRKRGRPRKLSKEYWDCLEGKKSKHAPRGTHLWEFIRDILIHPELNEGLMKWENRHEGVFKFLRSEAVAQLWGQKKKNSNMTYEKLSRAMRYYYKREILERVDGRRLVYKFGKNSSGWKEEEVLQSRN
To be noted: protein: recombinant; tags: N-terminal GST; dsDNA, one strand shown. In a few lines:
as §1

A further assay has as its target CRX (Homo sapiens, UniProt O43186 1-299). Conditions: protein: recombinant; tags: N-terminal GST; dsDNA, one strand shown. In short, it runs like this:
as §1

The next assay has as its target ETV1 (Homo sapiens, UniProt P50549 1-477). Conditions: protein: recombinant; tags: N-terminal GST; dsDNA, one strand shown. In short, it runs like this:
as §1

The next assay has as its target T6, ERF (Homo sapiens, UniProt P50548 1-548).
T6 sequence: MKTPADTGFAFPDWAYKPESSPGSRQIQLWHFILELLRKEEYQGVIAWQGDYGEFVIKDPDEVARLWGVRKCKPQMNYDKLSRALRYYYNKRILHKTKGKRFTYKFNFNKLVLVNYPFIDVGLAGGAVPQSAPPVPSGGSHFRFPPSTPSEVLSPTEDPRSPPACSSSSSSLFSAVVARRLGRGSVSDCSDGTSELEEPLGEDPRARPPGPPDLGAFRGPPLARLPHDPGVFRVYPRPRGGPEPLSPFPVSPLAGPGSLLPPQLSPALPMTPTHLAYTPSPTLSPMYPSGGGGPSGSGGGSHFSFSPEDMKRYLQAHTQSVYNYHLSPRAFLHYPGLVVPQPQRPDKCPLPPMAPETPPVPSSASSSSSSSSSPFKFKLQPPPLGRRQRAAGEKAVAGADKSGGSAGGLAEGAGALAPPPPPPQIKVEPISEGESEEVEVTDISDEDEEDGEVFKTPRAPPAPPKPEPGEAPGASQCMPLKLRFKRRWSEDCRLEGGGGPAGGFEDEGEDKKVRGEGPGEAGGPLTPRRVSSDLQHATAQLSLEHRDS
To be noted: protein: recombinant; tags: N-terminal GST; dsDNA, one strand shown. In short, it runs like this: as §1

The next assay deals with T7, ETV3L (Homo sapiens, UniProt Q6ZN32 1-361).
T7 sequence: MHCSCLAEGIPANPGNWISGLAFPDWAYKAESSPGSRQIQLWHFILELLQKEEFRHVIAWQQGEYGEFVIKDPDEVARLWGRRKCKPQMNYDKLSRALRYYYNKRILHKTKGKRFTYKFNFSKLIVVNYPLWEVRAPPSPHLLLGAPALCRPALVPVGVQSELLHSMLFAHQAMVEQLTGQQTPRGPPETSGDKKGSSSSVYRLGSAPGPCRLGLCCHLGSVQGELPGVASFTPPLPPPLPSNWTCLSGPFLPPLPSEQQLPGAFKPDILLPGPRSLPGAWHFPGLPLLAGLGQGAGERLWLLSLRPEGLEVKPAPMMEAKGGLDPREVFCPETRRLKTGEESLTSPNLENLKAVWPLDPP
To be noted: protein: recombinant; tags: N-terminal GST; dsDNA, one strand shown. In a few lines:
as §1

Another assay addresses T8, ETS2 (Homo sapiens, UniProt P15036 1-469).
T8 sequence: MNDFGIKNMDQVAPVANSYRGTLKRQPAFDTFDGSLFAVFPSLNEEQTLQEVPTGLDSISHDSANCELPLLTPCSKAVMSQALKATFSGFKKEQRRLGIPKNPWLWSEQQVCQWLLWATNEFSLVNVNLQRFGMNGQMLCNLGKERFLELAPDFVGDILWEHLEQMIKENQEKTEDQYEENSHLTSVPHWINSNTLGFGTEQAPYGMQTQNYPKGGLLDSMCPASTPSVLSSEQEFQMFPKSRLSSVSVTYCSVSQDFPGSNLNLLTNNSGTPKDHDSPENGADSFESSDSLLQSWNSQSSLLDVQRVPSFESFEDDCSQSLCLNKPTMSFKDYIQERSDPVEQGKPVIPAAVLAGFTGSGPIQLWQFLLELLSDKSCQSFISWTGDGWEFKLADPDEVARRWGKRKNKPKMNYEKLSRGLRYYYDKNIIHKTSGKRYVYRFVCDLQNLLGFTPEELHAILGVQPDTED
Conditions: protein: recombinant; tags: N-terminal GST; dsDNA, one strand shown. In short, it runs like this: as §1

In a further assay the target is T9, SPDEF (Homo sapiens, UniProt O95238 1-335).
T9 sequence: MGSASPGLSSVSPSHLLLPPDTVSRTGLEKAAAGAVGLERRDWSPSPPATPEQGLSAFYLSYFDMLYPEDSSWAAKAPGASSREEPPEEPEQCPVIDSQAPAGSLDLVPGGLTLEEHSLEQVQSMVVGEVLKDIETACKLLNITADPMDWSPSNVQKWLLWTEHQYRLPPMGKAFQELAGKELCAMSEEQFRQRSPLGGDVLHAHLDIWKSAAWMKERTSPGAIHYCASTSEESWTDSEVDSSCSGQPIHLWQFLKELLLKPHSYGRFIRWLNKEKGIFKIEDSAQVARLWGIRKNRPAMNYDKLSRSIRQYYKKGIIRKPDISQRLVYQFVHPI
Conditions: protein: recombinant; tags: N-terminal GST; dsDNA, one strand shown. In a few lines: as §1

For another assay, the target named is T10, ETV7 (Homo sapiens, UniProt Q9Y603 1-341).
T10 sequence: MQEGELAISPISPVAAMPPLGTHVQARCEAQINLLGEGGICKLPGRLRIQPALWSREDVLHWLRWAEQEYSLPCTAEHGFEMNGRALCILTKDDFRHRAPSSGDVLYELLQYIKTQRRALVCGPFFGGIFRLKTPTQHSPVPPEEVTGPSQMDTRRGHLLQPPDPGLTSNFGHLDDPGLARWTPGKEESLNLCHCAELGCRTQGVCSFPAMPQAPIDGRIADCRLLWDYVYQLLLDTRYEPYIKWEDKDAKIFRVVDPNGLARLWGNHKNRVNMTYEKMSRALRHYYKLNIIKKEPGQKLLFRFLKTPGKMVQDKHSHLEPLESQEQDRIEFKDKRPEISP
To be noted: protein: recombinant; tags: N-terminal GST; dsDNA, one strand shown. In short, it runs like this:
as §1

The target of a further assay is T11, ELF5 (Homo sapiens, UniProt Q9UKW6-2 1-255).
T11 sequence: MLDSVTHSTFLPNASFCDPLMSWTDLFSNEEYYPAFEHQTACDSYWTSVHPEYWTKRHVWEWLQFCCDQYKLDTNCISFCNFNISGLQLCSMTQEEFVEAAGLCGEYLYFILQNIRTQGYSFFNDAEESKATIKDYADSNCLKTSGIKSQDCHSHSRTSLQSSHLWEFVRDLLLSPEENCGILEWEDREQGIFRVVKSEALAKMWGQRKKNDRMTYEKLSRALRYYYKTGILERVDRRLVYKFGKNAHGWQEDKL
To be noted: protein: recombinant; tags: N-terminal GST; dsDNA, one strand shown. In a few lines: as §1

The next assay concerns the target T12, ETV3 (Homo sapiens, UniProt P41162-2 1-143).
T12 sequence: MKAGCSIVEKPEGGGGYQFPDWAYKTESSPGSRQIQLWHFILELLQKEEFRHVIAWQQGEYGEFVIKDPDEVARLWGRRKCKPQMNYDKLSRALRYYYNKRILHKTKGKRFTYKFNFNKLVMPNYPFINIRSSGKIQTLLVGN
To be noted: protein: recombinant; tags: N-terminal GST; dsDNA, one strand shown. In a few lines: as §1

For another assay, the target named is ETV6 (Homo sapiens, UniProt P41212 1-452). To be noted: protein: recombinant; tags: N-terminal GST; dsDNA, one strand shown. In short, it runs like this:
as §1

Sequence of ETV5 (P41161 whole entry): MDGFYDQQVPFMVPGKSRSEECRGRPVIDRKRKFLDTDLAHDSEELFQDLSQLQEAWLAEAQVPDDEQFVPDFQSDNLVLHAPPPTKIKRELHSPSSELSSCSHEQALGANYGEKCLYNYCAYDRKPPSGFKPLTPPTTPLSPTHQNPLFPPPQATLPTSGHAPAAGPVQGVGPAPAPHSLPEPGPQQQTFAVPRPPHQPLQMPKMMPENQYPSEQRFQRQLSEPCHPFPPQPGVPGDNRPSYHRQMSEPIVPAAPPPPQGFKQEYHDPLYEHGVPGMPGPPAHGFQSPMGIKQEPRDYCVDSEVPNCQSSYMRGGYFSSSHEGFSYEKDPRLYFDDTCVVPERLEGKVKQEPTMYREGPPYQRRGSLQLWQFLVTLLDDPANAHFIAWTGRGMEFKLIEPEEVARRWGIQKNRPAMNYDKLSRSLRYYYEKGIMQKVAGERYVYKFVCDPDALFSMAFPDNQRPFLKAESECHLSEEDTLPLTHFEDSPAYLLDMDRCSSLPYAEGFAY
Sequence of ETV1 (P50549 whole entry): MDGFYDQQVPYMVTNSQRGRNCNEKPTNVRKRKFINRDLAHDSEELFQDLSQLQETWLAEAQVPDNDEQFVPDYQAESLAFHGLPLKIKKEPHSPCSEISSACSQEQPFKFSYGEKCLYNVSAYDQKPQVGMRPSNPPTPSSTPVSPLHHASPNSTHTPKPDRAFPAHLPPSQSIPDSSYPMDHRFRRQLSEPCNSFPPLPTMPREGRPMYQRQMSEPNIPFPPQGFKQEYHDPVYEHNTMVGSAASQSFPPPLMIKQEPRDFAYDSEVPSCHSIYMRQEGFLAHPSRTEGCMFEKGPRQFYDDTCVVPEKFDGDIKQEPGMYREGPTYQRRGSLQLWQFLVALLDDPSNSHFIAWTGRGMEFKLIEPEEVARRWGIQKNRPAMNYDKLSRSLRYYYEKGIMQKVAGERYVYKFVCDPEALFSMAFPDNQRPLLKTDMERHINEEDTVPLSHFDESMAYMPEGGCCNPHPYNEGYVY
Sequence of CRX (O43186 whole entry): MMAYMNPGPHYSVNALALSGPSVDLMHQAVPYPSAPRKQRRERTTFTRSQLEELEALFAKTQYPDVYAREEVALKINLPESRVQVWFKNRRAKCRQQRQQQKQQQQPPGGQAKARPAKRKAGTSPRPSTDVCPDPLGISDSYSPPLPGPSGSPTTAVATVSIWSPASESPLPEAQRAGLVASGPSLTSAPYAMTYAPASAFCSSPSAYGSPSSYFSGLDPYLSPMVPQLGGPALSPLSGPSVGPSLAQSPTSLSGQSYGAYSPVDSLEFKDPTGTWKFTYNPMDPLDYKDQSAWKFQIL
Sequence of HSF1 (Q00613 whole entry): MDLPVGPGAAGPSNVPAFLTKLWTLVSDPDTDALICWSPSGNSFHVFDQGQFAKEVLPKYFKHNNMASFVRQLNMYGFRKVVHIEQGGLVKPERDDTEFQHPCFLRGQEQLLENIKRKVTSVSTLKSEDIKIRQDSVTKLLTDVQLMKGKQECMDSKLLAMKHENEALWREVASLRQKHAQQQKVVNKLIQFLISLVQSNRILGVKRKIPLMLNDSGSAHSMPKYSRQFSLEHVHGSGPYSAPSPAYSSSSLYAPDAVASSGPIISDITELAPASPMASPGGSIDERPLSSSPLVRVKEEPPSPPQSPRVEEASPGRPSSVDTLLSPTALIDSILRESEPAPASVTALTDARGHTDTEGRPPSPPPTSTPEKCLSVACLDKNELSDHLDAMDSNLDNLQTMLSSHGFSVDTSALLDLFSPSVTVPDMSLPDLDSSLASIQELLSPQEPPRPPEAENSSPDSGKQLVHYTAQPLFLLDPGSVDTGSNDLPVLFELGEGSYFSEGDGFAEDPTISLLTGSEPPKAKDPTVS
Sequence of ETV6 (P41212 whole entry): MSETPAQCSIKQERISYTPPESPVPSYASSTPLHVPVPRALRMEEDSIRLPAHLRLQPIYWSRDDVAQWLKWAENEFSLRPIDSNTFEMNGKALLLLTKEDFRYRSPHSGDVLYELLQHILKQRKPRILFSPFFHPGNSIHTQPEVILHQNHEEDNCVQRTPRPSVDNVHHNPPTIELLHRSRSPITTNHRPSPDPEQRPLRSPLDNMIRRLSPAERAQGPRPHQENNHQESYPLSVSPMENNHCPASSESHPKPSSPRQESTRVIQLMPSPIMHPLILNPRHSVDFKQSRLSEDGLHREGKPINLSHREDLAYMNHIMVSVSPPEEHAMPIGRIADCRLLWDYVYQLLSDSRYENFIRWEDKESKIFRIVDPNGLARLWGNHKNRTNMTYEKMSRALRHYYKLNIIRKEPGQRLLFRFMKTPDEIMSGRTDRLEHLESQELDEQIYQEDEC

As for TCGATC, the binding signal with FEV is 1.09 fold enrichment (6-mer frequency, TF over GST control); with ETV5, 1.19 fold enrichment (6-mer frequency, TF over GST control); with HSF1, 1.54 fold enrichment (6-mer frequency, TF over GST control); with SPIC, 1.1 fold enrichment (6-mer frequency, TF over GST control); with ELF4, 1.14 fold enrichment (6-mer frequency, TF over GST control); with ELK4 it was 1.15 fold enrichment (6-mer frequency, TF over GST control). For the same sequence, the binding signal is 1.06 fold enrichment (6-mer frequency, TF over GST control) with ETV2; 1.17 fold enrichment (6-mer frequency, TF over GST control) with ELF3; 1.23 fold enrichment (6-mer frequency, TF over GST control) with CRX; 1.16 fold enrichment (6-mer frequency, TF over GST control) in the assay with ETV1; 1.12 fold enrichment (6-mer frequency, TF over GST control) with ERF; 1.2 fold enrichment (6-mer frequency, TF over GST control) with ETV3L. Further, the binding signal with ETS2 was 1.15 fold enrichment (6-mer frequency, TF over GST control); with SPDEF, 1.09 fold enrichment (6-mer frequency, TF over GST control); in the assay with ETV7 it was 1.17 fold enrichment (6-mer frequency, TF over GST control); in the assay with ELF5, 1.11 fold enrichment (6-mer frequency, TF over GST control); with ETV3 it was 1.18 fold enrichment (6-mer frequency, TF over GST control); with ETV6, 1.11 fold enrichment (6-mer frequency, TF over GST control).
